# Source: PubChem BioAssay (NCATS)
# Inconclusive results are not listed. A number with no mark means an inactive call. Calls of active or inactive are those of the source. Calls come from the whole dose curve; as a rule, active = well fitted cell-killing curve with a large enough effect; inconclusive = small, poorly fitted or top-dose-only effect, or effect the other way; inactive = no such curve, though single readings can be large or run the other way.
# Tests used:
# [1] = Viability qHTS for spleen associated tyrosine kinase inhibitor (SYKi) naive MV4-11 cells (AID 1963823); note: nearly all actives have a fitted effect of over 40% in size
# Outline: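 Seeding of 500 SYKi-naive MV4-11 cells per well onto pre-dispensed compounds preceded a 72 hr incubation at 37 C. Luminescent CellTiter-Glo signal, read after 10 min at room temperature, reflected viable cells.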
# [2] = Viability qHTS for spleen associated tyrosine kinase inhibitor (SYKi) drug resistant MV4-11 cells (AID 1963824); note: nearly all actives have a fitted effect of over 35% in size
# Outline: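 SYK-inhibitor-resistant MV4-11 AML cells were seeded at 500 per well onto compound and cultured 72 hours (37 °C, 5% CO2). CellTiter-Glo was then added, and after 10 min at room temperature, luminescence gave viability.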
# Potency is the fitted concentration of half-maximal effect.
smiles,measurement,setting,value
CCCCCOc1cc2c(cc1-c1cc(/C=C/C(=O)O)ccc1O)C(C)(C)CCC2(C)C,Potency,[1],20.6 µM (active)
same,Potency,[2],23.1 µM (active)
CO[C@H]1C[C@H](O[C@H]2CC[C@]3(C=O)[C@H]4CC[C@]5(C)[C@@H](C6=CC(=O)OC6)CC[C@]5(O)[C@@H]4CC[C@]3(O)C2)O[C@H](C)[C@H]1O,Potency,[1],0.0632 µM (active)
same,Potency,[2],0.0399 µM (active)
COC(=O)N1CCN(C(=O)Cc2ccc(Cl)c(Cl)c2)[C@@H](CN2CCCC2)C1,Potency,[1],inactive
same,Potency,[2],inactive
N#CC(OC1OC(COC2OC(CO)C(O)C(O)C2O)C(O)C(O)C1O)c1ccccc1 (stereo not given),Potency,[1],inactive
same,Potency,[2],inactive
CN1CCCC1CCOC(c1cc2nccc(C(=O)O)c2[nH]1)c1ccccc1Cl (stereo not given),Potency,[1],inactive
same,Potency,[2],inactive
Clc1ccc(CO/N=C(\Cn2ccnc2)c2ccc(Cl)cc2Cl)c(Cl)c1,Potency,[1],13.3 µM (active)
same,Potency,[2],9.44 µM (active)
C=C1[C@@H](C)[C@H]2[C@H](Cc3ccccc3)NC(=O)[C@]23[C@H](OC(C)=O)/C=C/[C@](C)(O)C(=O)[C@@H](C)C/C=C/[C@H]3[C@@H]1O,Potency,[1],1.46 µM (active)
same,Potency,[2],0.731 µM (active)
COC1CC(O[C@H]2CC[C@]3(C=O)C4CC[C@]5(C)[C@@H](C6=CC(=O)OC6)CC[C@]5(O)[C@@H]4CC[C@]3(O)C2)OC(C)C1O[C@@H]1O[C@H](CO)[C@@H](O)[C@H](O)[C@H]1O (stereo not given in full),Potency,[1],0.0862 µM (active)
CN1C(=O)[C@@H](Cc2c[nH]c3ccccc23)N=C(c2ccccc2F)c2ccccc21,Potency,[1],20.6 µM (active)
COC1C(O)C(C)OC(OC2C(CO)O[C@@H](O[C@@H]3CC4CCC5C(CC[C@]6(C)[C@@H](C7=CC(=O)OC7)CC[C@]56O)[C@@]4(C)[C@H](O)C3)C(O)C2O)C1O (stereo not given in full),Potency,[1],0.385 µM (active)
same,Potency,[2],0.217 µM (active)
C[C@@H]1O[C@@H](OC2CCC3(C=O)C(CCC4C3CCC3(C)C(C5=CC(=O)OC5)C(O)CC43O)C2)[C@H](O)[C@H](O)[C@H]1O[C@@H]1O[C@H](CO)[C@@H](O)[C@H](O)[C@H]1O (stereo not given in full),Potency,[1],2.17 µM (active)
same,Potency,[2],1.72 µM (active)
O=C1N[C@@H](Cc2ccccc2)CN2CCCC[C@@H]12,Potency,[1],inactive
same,Potency,[2],inactive
Nc1ccn(CC(CO)OCP(=O)(O)O)c(=O)n1 (stereo not given),Potency,[1],inactive
COc1cc(O)c2c(c1)CCC[C@@H](O)[C@H](O)C(=O)/C=C\C[C@H](C)OC2=O,Potency,[1],1.8 µM (active)
same,Potency,[2],2.86 µM (active)
COC1=CC(=O)O[C@@H](CCc2ccccc2)C1,Potency,[1],inactive
CC1C/C=C/C(O)C(O)CC/C=C/c2cc(O)cc(O)c2C(=O)O1 (stereo not given),Potency,[1],5.7 µM (active)
same,Potency,[2],8.05 µM (active)
C[C@]12CC[C@H]3[C@@H]([C@H](O)CC4=CC(=O)CC[C@@]43C)[C@@H]1CC[C@@H]2O,Potency,[1],inactive
Oc1ccc2c3c1O[C@H]1[C@H](N(CCCl)CCCl)CC[C@@]4(O)[C@@H](C2)N(CC2CC2)CC[C@]314,viability (% of control),[1],89.3% [at 9.25 µM]
same,"viability, % of control",[2],83.4% [at 9.25 µM]
COCC1OC(=O)c2coc3c2C1(C)C1=C(C3=O)C2CCC(=O)C2(C)CC1O (stereo not given),Potency,[1],inactive
same,Potency,[2],inactive
COC(=O)[C@@]12C(=O)C(C)C(=O)[C@]1(C)C(C)=C[C@H]1[C@]3(C=O)CC[C@H](OC(C)=O)C(C)(C)[C@H]3CC[C@@]12C (stereo not given in full),Potency,[1],inactive
CC(=O)O[C@H]1C[C@@H](C)O[C@H]2O[C@@H]3CC4CC[C@@H]5C(CC[C@]6(C)[C@@H](C7=CC(=O)OC7)CC[C@]56O)[C@@]4(C=O)C[C@H]3O[C@]21O (stereo not given in full),Potency,[1],0.0432 µM (active)
C=C(C)[C@@]12O[C@@H]1[C@@]1(C)C(=CC2=O)CC[C@@H](OC(C)=O)[C@@H]1C,Potency,[1],2.31 µM (active)
same,Potency,[2],2.31 µM (active)
CCCCCCCCC(=O)NCc1ccc(O)c(OC)c1,Potency,[1],inactive
same,Potency,[2],inactive
Cc1cccc(NC(=O)N[C@H]2CN(C)c3ccccc3C(c3ccccc3)=N2)c1,Potency,[1],25.9 µM (active)
C[C@@]12C[C@@H](c3ccoc3)OC(=O)C1CC[C@]1(C)[C@H]2[C@H]2C=C[C@]1(O)C(=O)O2 (stereo not given in full),Potency,[1],inactive
same,Potency,[2],inactive
C/C=C(/C)C1C=CC2CC(C)CC(C)C2C1/C(O)=C1\C(=O)NC(CC(C)(O)C(=O)O)C1=O (stereo not given),Potency,[1],inactive
C[C@]12C/C(=C/O)C(=O)C[C@@H]1CC[C@@H]1[C@@H]2CC[C@@]2(C)[C@H]1CC[C@]2(C)O,Potency,[1],18.8 µM (active)
CC(C)(NC(=O)[C@@H](N)Cc1ccc(O)cc1)C(=O)N[C@@H](Cc1cc2ccccc2[nH]1)C(=O)N[C@@H](Cc1ccccc1)C(=O)O,Potency,[1],3.35 µM (active)
CC(C)=CC1C(C(=O)OCN2C(=O)C3=C(CCCC3)C2=O)C1(C)C (stereo not given),Potency,[1],inactive
same,Potency,[2],inactive
Nc1ncnc2c1ncn2[C@@H]1O[C@@H]2COP(O)(=S)O[C@H]2[C@H]1O (stereo not given in full),viability (% of control),[1],76.1% [at 9.25 µM]
same,"viability, % of control",[2],81% [at 9.25 µM]
CO[C@@H]1[C@H](O)[C@@H](O[C@@H]2C[C@H]3CC[C@@H]4C(CC[C@]5(C)[C@@H](C6=CC(=O)OC6)CC[C@]45O)[C@@]3(C)[C@H](O)C2)O[C@H](C)[C@@H]1O[C@@H]1O[C@H](CO)[C@@H](O)[C@H](O)[C@H]1O (stereo not given in full),Potency,[1],0.0968 µM (active)
same,Potency,[2],0.0544 µM (active)
C=C1C(=O)CC2OC2(C)CC2OC(=O)C(=C)C2C(O)C1OC(=O)/C(C)=C\C (stereo not given),Potency,[1],0.508 µM (active)
same,Potency,[2],0.57 µM (active)
CC(C)=CCC[C@]1(C)C=Cc2c(O)c3c(c(CC=C(C)C)c2O1)O[C@]12C(=C[C@@H]4CC1C(C)(C)O[C@@]2(C/C=C(/C)C(=O)O)C4=O)C3=O,Potency,[1],0.517 µM (active)
same,Potency,[2],0.461 µM (active)
CN1C(=O)C(Cc2ccc3ccccc3c2)N=C(c2ccc(O)cc2)c2cc(Cl)ccc21 (stereo not given),Potency,[1],20.6 µM (active)
same,Potency,[2],13 µM (active)
CO[C@H]1C[C@H](O[C@H]2CC[C@]3(CO)[C@H]4CC[C@]5(C)[C@@H](C6=CC(=O)OC6)CC[C@]5(O)[C@@H]4CC[C@]3(O)C2)O[C@H](C)[C@H]1O,Potency,[1],0.1 µM (active)
same,Potency,[2],0.0632 µM (active)
CO[C@@H]1[C@@H](O)[C@@H](O[C@H]2CC[C@]3(C=O)C4CC[C@]5(C)[C@@H](C6=CC(=O)OC6)CC[C@]5(O)[C@@H]4CC[C@H]3C2)O[C@@H](C)[C@H]1O[C@@H]1O[C@H](CO[C@@H]2O[C@H](CO)[C@@H](O)[C@H](O)[C@H]2O)[C@@H](O)[C@H](O)[C@H]1O (stereo not given in full),Potency,[1],3.9 µM (active)
same,Potency,[2],1.38 µM (active)
C[C@]12CC[C@H](O)C[C@@H]1CC[C@@H]1[C@@H]2CC[C@]2(C)[C@@H](C3=CC(=O)OC3)CC[C@]12O,Potency,[1],3.21 µM (active)
same,Potency,[2],2.55 µM (active)
C[C@]12CC[C@H](O)C[C@H]1CC[C@@H]1[C@@H]2[C@H](O)C[C@]2(C)[C@@H](c3ccc(=O)oc3)CC[C@]12O,Potency,[1],0.0184 µM (active)
same,Potency,[2],0.0146 µM (active)
CC[C@H]1C[C@@H]2CC[C@@H](O2)[C@@H](C)C(=O)O[C@H](CC)C[C@H]2CC[C@H](O2)[C@H](C)C(=O)O[C@@H](C)C[C@@H]2CC[C@@H](O2)[C@@H](C)C(=O)O[C@H](CC)C[C@H]2CC[C@H](O2)[C@H](C)C(=O)O1,Potency,[1],0.0122 µM (active)
same,Potency,[2],0.0137 µM (active)
CC12Cc3cn[nH]c3C=C1CCC1C2CCC2(C)C1CCC2(C)O (stereo not given),Potency,[1],25.9 µM (active)
same,Potency,[2],20.6 µM (active)
c1cncc(OC[C@@H]2CCN2)c1,Potency,[1],inactive
same,Potency,[2],inactive
O=C(N[C@@H](COc1ccc2[nH]c(=O)[nH]c2c1)c1ccccc1)c1cccn(Cc2ccc(F)c(F)c2)c1=O,Potency,[1],11.6 µM (active)
same,Potency,[2],11.6 µM (active)
CC(=O)O[C@H]1C[C@]2(O)[C@@H]3CC[C@@H]4C[C@@H](O)CC[C@]4(C)[C@H]3CC[C@]2(C)[C@H]1c1ccc(=O)oc1,Potency,[1],0.0259 µM (active)
same,Potency,[2],0.0231 µM (active)
C[C@]12CC[C@H](O[C@@H]3O[C@H](CO)[C@@H](O)[C@H](O)[C@H]3O[C@@H]3O[C@H](CO)[C@@H](O)[C@H](O)[C@H]3O)CC1=CC[C@@H]1[C@@H]2CC[C@]2(C)[C@@H](C3=CC(=O)OC3)CC[C@]12O,Potency,[1],6.11 µM (active)
same,Potency,[2],4.32 µM (active)
C[C@@H]1C[C@@H](O)[C@]2(O)O[C@@H]3C[C@@]4(C=O)C(CC[C@@H]5C4CC[C@]4(C)[C@@](O)(C6=CC(=O)OC6)CC[C@]54O)C[C@H]3OC2O1 (stereo not given in full),Potency,[1],0.796 µM (active)
same,Potency,[2],0.709 µM (active)
CO/C1=C\C(C)=C\[C@@H](C)[C@@H](O)[C@@H](C)C/C(C)=C/C=C/[C@H](OC)[C@@H]([C@@H](C)[C@@H](O)[C@H](C)[C@@]2(O)C[C@@H](O)[C@H](C)[C@@H](C(C)C)O2)OC1=O,Potency,[1],0.0217 µM (active)
same,Potency,[2],0.0172 µM (active)
CN1CCCCC1Cn1cc(C(=O)c2cc([N+](=O)[O-])ccc2I)c2ccccc21 (stereo not given),Potency,[1],14.6 µM (active)
same,Potency,[2],10.3 µM (active)
CCC1NC(=O)C2C(Cl)C(Cl)CN2C(=O)C(C(C)O)NC(=O)CC(c2ccccc2)NC(=O)C(CO)NC1=O (stereo not given),Potency,[1],inactive
same,Potency,[2],inactive
CC(C)(C)c1cc(C(C)(C)C)c2c(c1)C(O)(C(F)(F)F)C(=O)O2 (stereo not given),Potency,[1],inactive
same,Potency,[2],inactive
C=C1[C@@H](C)[C@H]2[C@H](Cc3ccccc3)NC(=O)[C@]23OC(=O)/C=C/C(=O)CCC[C@@H](C)C/C=C/[C@H]3[C@@H]1O,Potency,[1],0.92 µM (active)
same,Potency,[2],0.92 µM (active)
CC(=O)OC[C@]12C[C@H](OC(C)=O)C(C)=C[C@H]1O[C@@H]1[C@H](O)[C@@H](O)[C@@]2(C)[C@]12CO2,Potency,[1],inactive
same,Potency,[2],inactive
O=C1C[C@@H]2OCC=C3CN4CC[C@]56c7ccccc7N1[C@H]5[C@H]2[C@H]3C[C@H]46,Potency,[1],inactive
same,Potency,[2],inactive
C/C=C(\C)C(=O)O[C@H]1CC2C(=C1C)[C@H]1OC(=O)[C@](C)(O)[C@]1(O)[C@H](OC(=O)CCC)C[C@@]2(C)OC(C)=O (stereo not given in full),Potency,[1],1.78 µM (active)
same,Potency,[2],0.563 µM (active)
